In PubChem BioAssay AID720534 (National Center for Advancing Translational Sciences (NCATS), 2013) one finds Potency data, which are given here for five compounds.

About 990 (62%) of roughly 1,600 compounds were called active. Inconclusive results (about 30%) are left out. So high a share suggests a set chosen from earlier hits. This is one part of a sample in which actives are shown more often than they occur. Calls come from the whole dose curve; as a rule, active = well fitted inhibition curve with a large enough effect; inconclusive = small, poorly fitted or top-dose-only effect; inactive = no such curve, though single readings can be large or run the other way.
Potency is the fitted concentration of half-maximal effect.

The assay is described as follows: qHTS for Inhibitors of TGF-b: Confirmation of Cherry Picks. Note: nearly all actives have a fitted effect of over 65% in size. Conditions: HepG2 CAGA-GFP TGF-b reporter, GFP fluorescence, 18 h; cells stimulated with TGF-beta, 500 pg/mL. An excerpt:
TGF-b is a main component in the TGF-b signaling pathway which plays diverse roles in cellular and development pathways. TGF-b is mediated through transcription factors called "Smads". Although the Smad-dependent pathway is the primary canonical TGF-b signaling mode, TGF-b1 can also activate alternative signaling pathways, including those involving MAPK (ERK, JNK and p38). This interaction may mediate or enhance Smad-dependent responses, or can exert Smad-independent effects. The complexity of this signaling cascade allows the TGF-b superfamily to perform unique, overlapping or redundant functions. We believe that targeting the TGF-beta pathway at the Smad-transcription factor level may eliminate the consequences of disrupting the entire pathway and offer specificity without affecting other signaling pathways. Smad3 is the primary transducer of TGF-b's signals and Smad3 regulates many functions attributed to TGF-b signaling. We hypothesize that Smad3 inhibitors will selectively eliminate Smad3-specific TGF-beta signals without undesired off-target effects. We aim to identify Smad3-small molecule antagonists using a quantitative high throughput screening (qHTS) approach. In this assay, hits identified from the primary screen were re-tested. MH087449NIH Chemical Genomics Center [NCGC] NIH Molecular Libraries Probe Centers Network [MLPCN] MLPCN Grant: MH087449 Assay Submitter (PI): Sushil Rane, National Institute of Diabetes and Kidney Diseases
Suspensions of trypsinized HEPG2 CAGA-GFP cells were dispensed into white, tissue culture-treated, solid 1536-well plates at 5uL/well (1000 cells/well final concentration) in DMEM medium supplemented with 1% FBS. Plates were incubated at 37 degrees C for 2 hours, after which 23 nL of compounds or DMSO were delivered to each well using a pin tool. One uL of recombinant TGF-beta in DMEM (1% FBS) was then dispensed (500 pg/mL final concentration), and plates were incubated at 37 degrees C for 18 hours. The plates were measured on an Acumen eX3 Explorer plate reader for GFP fluorescence (ex488/em500-530). GFP values were calculated by determining the mean GFP fluorescence of individual cells, and compiling these values for each well to determine a total well GFP signal. The %Activity was determined from the corrected fluorescence values. A titration of the known TGF-B inhibitor SB431542 was included to monitor plate performance, while unstimulated HEPG2 (-TGF-B) control wells were used to normalize %Activity of identified inhibitors; unstimulated wells corresponded to 100%Activity (full inhibition), while stimulated cell controls (+DMSO) were used to normalize 0%Activity (no inhibition). Concentration-response curves were fitted to the signals arising from the resulting fluorescence. The concentration-effect curves were then classified based on curve quality (r2), response magnitude and degree of measured activity, and compounds were subsequently categorized based on their curve class.
`CN(C(=O)c1cccc(NC(=O)Cc2cccc([N+](=O)[O-])c2)c1)C1CCCCC1`: the Potency is 13 µM (active).
The value for `O=Cc1cn(Cc2ccc(F)cc2Cl)c2ccccc12` was 9.2 µM (active); that for `CC[C@H]1CN2CCc3cc(OC)c(OC)cc3[C@@H]2C[C@@H]1C[C@H]1NCCc2cc(OC)c(OC)cc21` was 0.0231 µM (active); that for `CCC(C)(O)C(=O)OC1C(=O)OC2CC3C(C)=CC(=O)C(O)C3(C)C3C4(O)OCC23C1C(C)C4O` (stereo not given) was 0.291 µM (active).
Under `COC(=O)C1=C(c2cc3ccccc3o2)C[C@@H]2CC[C@H]1N2C(=O)NC1CCCCC1` stands 20.6 µM (active).
